Results: PubChem BioAssay AID463173 (ICCB-Longwood Screening Facility, Harvard Medical School, 2010)
The campaign covered roughly 52,000 compounds. About 1,700 (3.3%) were called active. Many of the other results were omitted from the sample, so actives are more common in it than they were. A number with no mark means an inactive call. Cut-off read from the data, not from the text of the source: active = survival mostly below about 52% (no sharp cut-off); inactive = mostly above about 56%.

System: Wild type
Test: S. aureus survival, RN4220 and DeltatarO strains – OD600, teichoic acid synthesis inhibitors, primary screen (AID 463173)
Settings: S. aureus RN4220 wild type/DeltatarO growth, OD600, 18 h, active compounds read low, screened at 18.75 µg/mL (by protocol)

SMILES	survival
Cc1cccc(CCNC(=O)c2nn(C)c3c2CSc2ccccc2-3)c1	87%
COc1ccc(C(=O)c2sc(Nc3cc(Cl)ccc3C)nc2N)cc1OC	129%
CC(=O)c1cc2c(cc1N/C(=N/S(=O)(=O)c1ccccc1)c1ccc(Cl)cc1)OCO2	-2% (active)
CCc1ccc(NC(=O)CSc2nc(C)c(C(=O)Nc3ccccc3)c(-c3ccc(OC)c(OC)c3)c2C#N)cc1	85%
CCN(CCCNC(=O)CN1N=C(c2ccccc2)CCC1=O)c1cccc(C)c1	136%
CCC(CC)C(=O)N1CCN(Cc2ccccc2)CC1	108%
CCc1ccc(NC(=O)Cn2nnc(C(=O)NCc3ccco3)c2N)cc1	94%
COc1ccc(-c2cc(C(=O)Nc3c(Cl)cccc3Cl)no2)cc1OC	79%
COc1ccc(-c2nsc(NC(=O)C(C)Oc3ccc(Cl)c(C)c3)n2)cc1 (centres undefined)	67%
CC1=C(C#N)c2nc(N)c(C#N)c(C)c2/C1=C\c1cccnc1	83%
CC(C)(C)c1ccc(S(=O)(=O)N2CCC(Oc3ccc(-n4cnnn4)cc3)CC2)cc1	81%
Cc1nc2nc(NCc3ccccc3Cl)[nH]n2c(=O)c1Cc1ccccc1	86%
Cc1ccc(C(=O)Nc2sc3c(c2C(=O)NCc2ccco2)CCC(C(C)(C)C)C3)cc1 (centres undefined)	70%
CCCn1c2ccccc2c2cnn(CC(=O)N3CCC(C)CC3)c(=O)c21	67%
CCOc1ccc(NC(=O)CSc2nc3ccccc3nc2N2CCOCC2)cc1	112%
Cc1ccc(-c2nc(SCc3ccc(Br)cc3)n3[nH]c(=O)cc3n2)cc1	10% (active)
CNS(=O)(=O)c1cn(CC(=O)N2CCN(c3ccc(Cl)cc3)CC2)cc1S(=O)(=O)NC	124%
CCC(Sc1ncnc2sc3c(c12)CCCC3)C(=O)OC(C)C (centres undefined)	-2% (active)
COc1ccccc1CCNC(=O)C(C)Sc1nc(-c2ccccc2)cc(C(F)(F)F)n1 (centres undefined)	53%
CCC1CN(C(=O)C2CCN(S(=O)(=O)c3c(C)noc3/C=C/c3ccccc3F)CC2)c2cc(Cl)ccc2O1 (centres undefined)	71%
Cc1ccoc1C(=O)Nc1ccccc1C(=O)O	102%
CCOC(=O)c1cc2c(=O)n3ccccc3nc2n(Cc2ccco2)c1=NC(=O)c1ccc(C(C)(C)C)cc1	72%
O=C(COc1ccccc1)Nc1c(C(=O)N2CCN(c3ccc(F)cc3)CC2)oc2ccccc12	74%
CCc1nnc(SCc2ccc(F)cc2Cl)c2cc3sc(C)cc3n12	96%

SMILES	survival
COc1ccc(Cl)cc1NC(=O)c1cc2nc(-c3ccc4c(c3)OCO4)cc(C(F)(F)F)n2n1	65%
O=C(Nc1nc2ccc(F)cc2s1)c1nc(S(=O)(=O)Cc2ccccc2)ncc1Cl	27%
COCCCn1c(=N)c(C(=O)NCc2cccnc2)cc2c(=O)n3cccc(C)c3nc21	74%
Cc1ccc(CN2c3ccccc3-c3nc(SCC(=O)Nc4c(C)cc(C)cc4C)ncc3S2(=O)=O)cc1	133%
O=C(NC1CC(=O)N(c2ccc(Cl)cc2)C1)c1ccc(S(=O)(=O)N2CCCC2)cc1 (centres undefined)	127%
Cc1ccc(OCC(=O)Nc2c(C(=O)c3ccc(Cl)cc3)oc3ccccc23)cc1C	129%
COc1ccc(OCc2nc3ccccc3n2Cc2ccc(C(C)(C)C)cc2)cc1	0% (active)
Cc1ccc(CNC(=O)c2c(Nc3ccccc3C)sc(C(=O)c3ccc(F)cc3)c2N)cc1	-3% (active)
Cc1ccc2nc(/C(C#N)=C/c3cccc(Br)c3)[nH]c2c1	-11% (active)
Cc1cc(Cl)ccc1NC(=O)CCCn1nc(C)c2c(C)n(-c3ccccc3)nc2c1=O	118%
CCOc1ccc(-c2nn(-c3ccc(F)cc3)c3c2cnc2ccc(F)cc23)cc1	86%
CC(C)(C)c1ccc(C(=O)Nc2cc(-c3nc4ccccc4o3)ccc2Cl)cc1	2% (active)
Cc1cccc(OCc2nc(CC(=O)Nc3ccc(Cl)cc3)cs2)c1	92%
COc1ccccc1C(=O)N(Cc1nc(-c2cccc(C)c2)no1)C(C)C	56%
COc1ccc(OCc2nc3ccccc3n2Cc2ccccc2Cl)cc1	72%
CCC(Oc1ccccc1F)C(=O)N1CCC(c2nc3ccccc3s2)CC1 (centres undefined)	-3% (active)
CC(C)CCNC(=O)c1ccc2c(c1)N(Cc1cccc(Cl)c1)C(=O)c1ccccc1S2	70%
Cc1nn(C(=O)COc2ccccc2Br)c(C)c1Sc1ccccc1	57%
CCOc1ccc(NC(=O)CSc2nc(-c3cccs3)cc(C(F)(F)F)c2C#N)cc1	66%
O=C(CCCn1c(=O)[nH]c2ccc(Br)cc2c1=O)N1CCN(c2cccc(Cl)c2)CC1	6% (active)
COc1cccc(-c2nc(CS(=O)(=O)CC(=O)NCCc3ccc(OC)cc3OC)c(C)o2)c1	83%
CCCn1c(N2CCN(CC(=O)Nc3ccc(Cl)cc3)CC2)nc2ccccc21	118%
Cc1ccc(CNC(=O)CCCN2C(=O)CCn3nc(-c4cn(C)c5ccccc45)cc32)cc1	76%
CCCCN(C)C(=O)c1ccc2c(=O)n3nc(Nc4cc(C)ccc4C)sc3nc2c1	140%

SMILES	survival
O=C(O)c1ccc(NCc2nc3ccccc3n2CCOc2ccccc2Cl)cc1	88%
CCOC(=O)c1c(C)n(-c2ccccc2)c2ccc(OC(=O)COc3ccc(Cl)cc3)cc12	78%
COc1ccccc1CNC(=O)c1ccc(Cn2c(SCc3ccccc3)nc3cccnc32)cc1	10% (active)
O=C(NCc1ccc(F)cc1)c1cc2c(s1)-c1ccccc1SC2	50%
Cc1oc(-c2cccc(Cl)c2)nc1CSCC(=O)NCc1ccccc1Cl	-1% (active)
COC(=O)C1=C(C)Nc2nc3ccccc3n2C1c1ccccc1 (centres undefined)	91%
CCN1CCOC(=O)C1CC(=O)Nc1ccc(C(C)=O)cc1 (centres undefined)	65%
Cc1ccc(S(=O)(=O)N(CC(=O)N2CCC(C(N)=O)CC2)c2ccccc2F)cc1	98%
COc1ccc(C2=C(Nc3ccc(Br)c(C)c3)c3ccccc3C2=O)cc1	20% (active)
CCCOC(=O)c1ccc(Nc2nc3ccccc3nc2-n2nc(C)cc2C)cc1	32%
COc1cc(-c2nc(SCC(=O)Nc3ccc(C)cc3)c(-c3ccc(F)cc3)[nH]2)cc(OC)c1OC	106%
Oc1ccc(NCc2ccccc2OCc2ccccc2Cl)cc1	82%
CCOc1ccc(CCNC(=O)c2cnc3c(-c4ccc(F)cc4)c(C)nn3c2C)cc1	85%
CCc1ccc(Cn2c(CNS(=O)(=O)c3ccc(F)c(Cl)c3)nc3cccnc32)cc1	-3% (active)
Cc1ccc(CNc2ccc(-c3nc(-c4ccncc4)no3)cc2[N+](=O)[O-])cc1	87%
CCOc1ccc(C(=O)Nc2nnc(SCc3cc(=O)n4ccccc4n3)s2)cc1	69%
NC(=O)CSc1nsc(SCC(N)=O)n1	109%
CCc1cc(=O)[nH]c(SCc2nc(-c3cccc(Cl)c3)no2)n1	22%
COc1ccc(Br)cc1S(=O)(=O)Nc1cc(-c2cn3ccccc3n2)ccc1C	63%
CCCc1ccc(-c2ccc(C(=O)Oc3ccc(Br)cc3)cc2)nc1	140%
CCOc1ccc(CNC(=O)Cn2nc(C)c3c(C)n(-c4ccc(C)cc4)nc3c2=O)cc1	78%
CCOc1ccc(NC(=O)CSc2nc(-c3cccc(Cl)c3)nc3c2Cc2c(CO)cnc(C)c2O3)cc1	84%
O=C(NCc1ccccc1Cl)c1ccc(NC(=O)N2CCSc3ccccc32)cc1	67%
CC(=O)Nc1ccc(NC(=O)CCNS(=O)(=O)c2cccc3nsnc23)cc1	89%

SMILES	survival
Cc1nc(N2CCOCC2)c2c(C(=O)NCCc3ccccc3)c(C)oc2n1	-3% (active)
COc1ccc(NC(c2ccc(F)cc2)c2nnc(-c3ccccc3Cl)o2)cc1Cl (centres undefined)	88%
COCC(=O)Oc1c(Sc2ccc(C)cc2)c(C)nn1C(C)(C)C	69%
CCOC(=O)c1ccc(NC(=O)CN2C(=O)c3cccnc3Sc3ccccc32)cc1	66%
COCCCNC(=O)c1ccc2c(c1)N(Cc1ccccc1)C(=O)c1ccccc1S2	75%
COc1ccc(CNC(=O)c2nc(S(=O)(=O)Cc3ccccc3)ncc2Cl)cc1	34%
COC(=O)C1=NN(C(=O)c2cccc(OC)c2)C(C)(O)C1 (centres undefined)	123%
COC(=O)c1ccc(NC(=O)N2CCC(CN3CCc4ccccc4C3)CC2)cc1	1% (active)
Cc1oc2ncn(CC(C)C)c(=O)c2c1C(=O)N1CCN(c2ccc(F)cc2)CC1	57%
CCc1cccc(C)c1NC(=O)CN1CCCN(Cc2ccccc2Cl)S1(=O)=O	14% (active)
CCCN(C(=O)COc1cc(=O)n(CC)c2ccccc12)c1ccc(C(C)C)cc1	-7% (active)
O=C(Nc1ccc(Cl)cc1C(F)(F)F)c1cc(S(=O)(=O)NCc2ccccc2)ccc1F	134%
COc1ccc(C(=O)/C=C/c2cn(CC(O)CN(CC(C)C)CC(C)C)c3ccccc23)cc1OC (centres undefined)	60%
Cc1ccc(NC(=O)Cn2c(=O)n(CCC(=O)N3CCc4ccccc4C3)c(=O)c3ccccc32)c(C)c1	79%
O=C(NCCc1ccc(Cl)cc1)c1nc(-c2cccc(F)c2)n2c1CCCCC2	140%
COc1ccc2c(CNCc3cccs3)c(C(=O)O)n(Cc3ccccc3)c2c1	84%
CCCCn1cc(S(=O)(=O)c2ccc(Cl)cc2)c(=O)c2cc(F)c(N3CCCCC3)cc21	105%
O=C(Nc1ccc(F)cc1)[C@H](Cc1ccccc1)N1Cc2ccccc2C1=O	91%
COc1ccc(-c2cn3c(n2)sc2cc(C(=O)NCCCN4CCCCCC4)ccc23)cc1	66%
Cc1ccccc1C(=O)NCC(c1ccc(N(C)C)cc1)N1CCCC1 (centres undefined)	66%
O=C(COc1ccc(Cl)cc1)OCc1cc(=O)n2nc(-c3cccs3)sc2n1	-6% (active)
CC1=C(C(=O)Nc2cccc(Cl)c2C)C2(CCCCCC2)OC1=O	-2% (active)
